# An excerpt weighted towards active compounds, which were near 7.3% of everything screened.
# FMDV antiviral: foot and mouth disease virus antiviral activity; FMDV antiviral cell-based qHTS; Potency, µM (series often up to 57.9 µM), for inactives: at the top dose activity change, negative = inhibition, hits mostly inhibitors; 410,000 tested, 1.2% active; AID 1159524; calls by dose curve; tested in HEK293T cells; note: read-out not given here; potency is the fitted concentration of half-maximal effect; nearly all actives have a fitted effect of over 45% in size
# VACV Venus inh: inhibitors of vaccinia virus (Venus reporter). Vaccinia virus Venus reporter expression, fluorescence. Potency, µM (titrated, usually from 36.5 µM), for the others: top-dose activity change, negative = inhibition, usual class: inhibitors. 330,000 tested, 0.46% active. AID 720580; calls by dose curve; tested in A549 cells; note: potency is the fitted concentration of half-maximal effect; nearly all actives have a fitted effect of over 30% in size
# HCMV inh: inhibitors of human cytomegalovirus | AID 1259415 | HFF cells, HCMV-luciferase reporter, 72 h; stronger effect = lower value | 410,000 tested, 4.5% active | activity change, negative = inhibition, % at 57.5 µM; in the data active = activity change below about -60%; inconclusive = no clear call, values can overlap the other calls; inactive = above about -39%
#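 Cell-based, HFFs, 1000 cells/well, 16 h 37C; cpds in DMSO + HCMV-luc, MOI 1 PFU/cell; 72 h 37C; OneGlo luminescence after 5 min RT; norm. to buffer vs Salinomycin 10uM.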
# HCV inh: HCV inhibition. Huh7.5.1 HCVcc-Cre infection, luciferase reporter, 44 h. Potency, µM (top dose mostly 41.8 µM), for the others: at the highest dose activity change, negative = inhibition, hits mostly inhibitors. 340,000 tested, 3.4% active; active = well fitted inhibition curve with a large enough effect; inconclusive = small, poorly fitted or top-dose-only effect, or another doubt; inactive = no such curve, though single readings can be large or run the other way; note: potency is the fitted concentration of half-maximal effect
#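 Compounds are dispensed onto cells plated 4 h earlier at 1,000 per well, with HCVcc-Cre virus (about 0.5 moi) added next. Following 44 h of culture, luminescent signal is measured for 15 sec after 15 min with substrate at room temperature.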
# VACV mCherry inh: vaccinia inhibition (mCherry reporter); Vaccinia virus mCherry reporter infection, fluorescence; Potency, µM (doses to about 36.5 µM), for inactives: at the top dose activity change, negative = inhibition, usual class: inhibitors; 310,000 tested, 0.63% active; AID 720579; calls by dose curve; tested in A549 cells; note: potency is the fitted concentration of half-maximal effect; nearly all actives have a fitted effect of over 35% in size
# Starred values were filed as active, the others as inactive; i = inactive; ? = inconclusive; / = no result given; [ ] = remark or other dose. % is set by controls: 0 for no effect and ±100 for the full control effect.
SMILES,FMDV antiviral,VACV Venus inh,HCMV inh,HCV inh,VACV mCherry inh
Cc1cccc2c1-c1sc(C(=O)Nc3ccccc3C(N)=O)cc1CO2,11%,-21%,101,/,-24%
C#CCn1c(S(=O)(=O)Cc2ccc(F)cc2)nc(-c2ccccc2)c1-c1ccccc1,?,/,-97*,?,/
Cc1oc(-c2ccccc2NC(=O)C2CCC2)nc1CNC(=O)c1ccc(C#CC(C)(C)O)cc1,2%,-9%,/,/,-12%
CCOc1ccc(C(=O)C(C)OC(=O)Cn2[nH]c(=O)c3ccccc3c2=O)cc1 (centres undefined),-18%,-15%,8,1%,-13%
COC(=O)C(C)Sc1nc2ccsc2c(=O)n1Cc1ccccc1 (centres undefined),-13%,-8%,21,?,-8%
CCC[C@H]1[C@@H](NC(=O)Nc2ccc(Cl)cc2)CC[C@@]23CCCN2C(=O)CCC[C@@H]13,/,/,-14,/,/
CS(=O)(=O)c1ccc(C2=C(c3ccccc3)C(=O)OC2)cc1,-20%,-12%,3,7.1µM*,-2%
CCc1c(-c2ccc(OC)c(OC)c2)ncn1CCc1ccccc1OC,/,/,-28,/,/
Cc1ccc(NC(=O)CN2C(=O)CC(c3ccc(F)cc3)=Nc3ccccc32)cc1F,10%,?,-81*,/,?
FC(F)(F)c1cccc(NC(=S)N(CCCN2CCCC2)Cc2cccn2Cc2ccc(Cl)cc2)c1,28µM*,?,-67*,-8%,?
Nc1nonc1-n1nnc(C(=O)N/N=C/c2c(F)cccc2Cl)c1-c1ccc2c(c1)OCO2,8%,/,0,22%,/
O=S(=O)(c1cccnc1)N1CCN(c2nc(-c3cccs3)nc3ccccc23)CC1,/,-18%,/,/,-26%
Cc1ccc(C)c(N2CCN(C(=O)C3CCCCN3S(=O)(=O)c3ccc(F)cc3)CC2)c1 (centres undefined),32µM*,-23%,-19,?,-10%
Cc1ccc(N/C=C/C(=O)c2ccco2)c(O)c1,0%,/,12,6%,/
CCCCc1nc(Cl)c(C#N)c2c1CCCC2,-23%,-8%,?,-30%,-18%
S=c1[nH]nc(COc2ccccc2)n1/N=C/C(Cl)=C/c1ccccc1,35µM*,/,12,-27%,/
Cc1ccc(OCc2nnc(SCc3nc4ccccc4[nH]3)n2Cc2ccco2)cc1,?,?,-69*,10µM*,/
COc1ccc(Cl)cc1NC(=O)Nc1cccc([N+](=O)[O-])c1C,-9%,-13%,-13,16µM*,-24%[1.46 µM]
Cc1ccc(OCC(=O)Nc2sc3c(c2C(N)=O)CCCC3)c(C(C)(C)C)c1,-7%,-24%,-21,/,-7%
O/N=C(\c1ccccn1)C1CC1c1ccccc1 (centres undefined),17%,3%,-79*,3%,?
O=c1ccc2[n+]([O-])c3ccc(O)cc3oc-2c1,-21%,/,-61*,12%,/
Cn1nc(C(F)(F)F)c(C(=O)Nc2ccc(F)cc2F)c1Oc1cccc(Cl)c1,?,/,-20,?,/
O=C(C[n+]1cccc2ccccc21)c1ccc(Cl)cc1,-13%,/,78,-10%,/
CCOC(=O)[C@]12Cc3cc(OC)ccc3[C@H]1N(CCC(=O)OC)C(=O)c1cc(OC)ccc12,20µM*,-15%,-107*,/,-5%
O=S1(=O)N[C@H](Cc2ccccc2)COc2cc(F)ccc21,/,/,-22,/,/
SMILES,FMDV antiviral,VACV Venus inh,HCMV inh,HCV inh,VACV mCherry inh
CCOC(=O)C1(C)CCN1C(=O)c1ccccc1 (centres undefined),-11%,5%,0,/,-6%
Cc1ccc(S(=O)(=O)NCCc2csc(-c3cccc(F)c3)n2)cc1,-3%,-14%,-24,/,-3%
Cc1cc(C)c(S(=O)(=O)Nc2ccccc2-c2ccccc2)c(C)c1,?,-18%,-79*,?,-12%
S=c1nc(-c2ccccn2)c(-c2ccccn2)n[nH]1,-7%,-2%,/,/,-3%
C[C@H](NC(=O)[C@@H]1CCCN1C(=O)OC(C)(C)C)c1ccccc1,-13%,-9%,-6,/,i
Cc1cccn2cc(-c3cccc(NC(=O)C(C)C)c3)nc12,34%,-3%,5,/,-17%
CCOC(=O)/C(=C\c1ccccc1)NC(=O)c1ccccc1,0%,/,-11,7%,/
CCn1c(C(=O)NCc2cccc(Br)c2)cc2oc3ccccc3c21,-6%,-1%,-82*,/,0%
Cc1ccc(/C=C2/SC(=S)N(CCC(=O)N3CCN(C)CC3)C2=O)cc1,16%,-6%,-74*,?,-9%
Cc1ccc2nc(C3CCCN(C(=O)NCc4ccccc4)C3)[nH]c2c1 (centres undefined),33%,/,47,-23%,/
COc1cccc(NC(=O)C2CCN(Cc3cnn(-c4ccccc4)c3-n3cccc3)CC2)c1,?,/,-19,11µM*,/
O=S(=O)(Nc1cccc(-c2ccc(N3CCCCC3)nn2)c1)c1cccs1,47%,-13%,59,/,-15%
COc1ccc(-c2nc3ccc(C)cn3c2CC(C)(C)C)cc1OC,-8%,-6%,5,/,22%
Cc1nc2ncnn2c(N2CCN(C(c3ccccc3)c3ccccc3)CC2)c1C,0%,/,-69*,?,/
COc1ccc(NC(=O)c2cccn(Cc3ccc(Cl)cc3)c2=O)c(OC)c1,?,?,-70*,/,-2%
CCN(CC)CCCNC(=S)N1CCN(c2nc(-c3ccc(F)cc3)cs2)CC1,?,?,-97*,4µM*,i
CCc1[nH]nc2c1C(C(C)C)C(C#N)=C(N)O2 (centres undefined),32µM*,/,-20,15%,/
CCOC(=O)Cc1csc(NC(=O)Nc2ccc(OC(F)(F)F)cc2)n1,?,-26%,30,10µM*,-25%
COc1ccc2nc(C)cc(Sc3nc4ccccc4s3)c2c1,16µM*,1.4µM*,-99*,?,0.79µM*
CC(C)(O)C#Cc1ccc(CN2CCc3nnc(CNC(=O)c4cccc(F)c4)n3CC2)cc1,-6%,1%,/,/,-1%
COc1ccc(C(C(=O)NC2CCCC2)N(C(=O)c2snc(-c3ccc(F)cc3)c2N)c2cccc(F)c2)cc1 (centres undefined),11%,/,-39,10µM*,/
Cc1sc2nc(CN3CCCCC3)nc(Nc3ccc4c(c3)OCCO4)c2c1C,-9%,10%,-62*,4%,i
COC(=O)CCSc1cc(NCCCOC(C)=O)c([N+](=O)[O-])c2nonc12,/,11%,/,/,46%
O=C(Nc1nnc(-c2ccc3c(c2)CCCC3)o1)c1ccccc1Cl,5%,-29%,32,-5%,?
CCc1nc2ccc(C(=O)NCc3cccs3)cn2c1N(C)Cc1nccs1,-14%,-5%,-5,/,9%
Cn1nc([N+](=O)[O-])nc1S(C)(=O)=O,?,-22%,?,10µM*,?
COc1ccc(NC(=O)CCc2nc3ccccc3c(=O)[nH]2)cc1S(=O)(=O)N1CCCCC1,?,/,-14,-28%,/

# Screens from PubChem BioAssay.
